Experimental findings from ChEMBL document CHEMBL1961873, “Compounds: GSK PKIS; Assays: Nanosyn kinase panel” (2012) are described below.
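Also: values are mean inhibition of TBK1, screened as part of the GSK published kinase inhibitor set.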

In the assay the target is T1, Serine/threonine-protein kinase TBK1 (Homo sapiens) (UniProt Q9UHD2).
T1 sequence (whole entry): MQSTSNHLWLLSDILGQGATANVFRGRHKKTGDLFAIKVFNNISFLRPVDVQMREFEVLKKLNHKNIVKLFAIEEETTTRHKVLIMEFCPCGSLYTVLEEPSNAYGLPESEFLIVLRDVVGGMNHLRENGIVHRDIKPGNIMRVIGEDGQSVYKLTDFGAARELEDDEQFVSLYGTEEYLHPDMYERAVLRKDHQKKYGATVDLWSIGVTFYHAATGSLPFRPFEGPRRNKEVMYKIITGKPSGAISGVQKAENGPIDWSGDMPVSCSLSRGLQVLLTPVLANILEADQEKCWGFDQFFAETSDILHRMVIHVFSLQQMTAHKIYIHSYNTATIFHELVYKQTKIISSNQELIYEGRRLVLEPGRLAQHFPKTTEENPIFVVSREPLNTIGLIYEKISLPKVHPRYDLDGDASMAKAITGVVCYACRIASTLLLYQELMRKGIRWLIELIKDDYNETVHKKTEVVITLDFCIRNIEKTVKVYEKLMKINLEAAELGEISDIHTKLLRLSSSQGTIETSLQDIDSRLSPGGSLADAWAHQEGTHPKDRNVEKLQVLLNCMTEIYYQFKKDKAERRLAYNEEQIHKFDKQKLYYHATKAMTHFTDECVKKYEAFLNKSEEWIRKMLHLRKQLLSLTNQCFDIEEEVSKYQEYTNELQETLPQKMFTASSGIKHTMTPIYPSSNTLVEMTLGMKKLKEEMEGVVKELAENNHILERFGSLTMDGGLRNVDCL
Conditions: at 1 µM.
In general, inhibition refers to the percentage by which the read-out fell short of the control. The low end stands for a response near the control, the high end for a response far below the control. `Fc1ccc(-c2ncn(C3CCNCC3)c2-c2ccnc(Oc3ccccc3)n2)cc1` registered an inhibition of 2.78%.
Consider `NS(=O)(=O)c1ccc(-c2ccc3c(NC(=O)C4CC4)n[nH]c3c2)cc1`, for which the inhibition stood at 3.1%.
On to `Cc1cc(-c2ccco2)cc(C)c1/C=C/c1cncc(-c2nn[nH]n2)c1`, for which the inhibition came to 2.37%.
`CCn1c(-c2nonc2N)nc2c(C#CC(C)(C)O)ncc(OCC3CCNCC3)c21` yielded an inhibition of 44.7%.
In turn, `NS(=O)(=O)c1ccc(N/C=C2\C(=O)Nc3ccc4ncsc4c32)cc1` displayed an inhibition of 46.7%.
Molecule `COc1cc2c(cc1Nc1nc(Nc3ccsc3C(N)=O)c3cc[nH]c3n1)N(C(=O)CN(C)C)CCC2` returned an inhibition of 25%.
Next, `Nc1nonc1-c1nc2cnccc2n1C1CCCCC1`: 24.8%; `CCn1c(-c2nonc2N)nc2c(C#CCN)ncc(OCCCN)c21`: 4.32%.
`COc1cccc(-n2ncc3c(N/N=C/c4ccncc4)ncnc32)c1` displayed an inhibition of 13.1%.
Take `CCn1c(-c2nonc2N)nc2c(C#CC(C)(C)O)ncc(OC[C@@H]3CCCN3)c21`: the inhibition is 41.2%.
In the case of `COc1cccc(COc2cc(-n3cnc4ccccc43)sc2C(N)=O)c1`, the inhibition stood at 1.53%.
`COc1cc(C=NNc2ncnc3c2cnn3Cc2ccccc2)ccc1O` showed an inhibition of 3.75%.
The molecule `CCn1c(-c2nonc2N)nc2c(C#CC(C)(C)O)nc(O[C@@H](CN)c3ccccc3)cc21` gave an inhibition of 68%.
Molecule `NC(=O)c1sc(-n2cnc3cc(C(F)(F)F)ccc32)cc1OCc1ccccc1Br` gave an inhibition of 1.3%.
